Experiment [1] in a line: qHTS assay for small molecules that induce genotoxicity in human embryonic kidney cells expressing luciferase-tagged ATAD5 (AID 651632). Note: nearly all actives have a fitted effect of over 15% in size. Note: potency is the fitted concentration of half-maximal effect. In short, it runs like this: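 ATAD5-luc HEK293T, 2,000 cells/well; cpd or DMSO pin-transferred; 16 hr, 37C/5% CO2; Amplite 30 min RT; luminescence.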
(In general: In qHTS, concentration-response curves come from the screen itself.)

The nature of experiment [2]: qHTS assay for small molecules that induce genotoxicity in human embryonic kidney cells expressing luciferase-tagged ATAD5 - cell viability (AID 651634; calls by dose curve; note: nearly all actives have a fitted effect of over 25% in size; note: potency is the fitted concentration of half-maximal effect). In short, it runs like this:
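Fluorescence from CellTiter-Fluor, reporting protease activity within live cells, served as the viability read-out. HEK293T cells carrying luciferase-tagged ATAD5 had been treated with compound for 15.5 hr at 37C.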

Experiment [3] can be described thus: qHTS assay for small molecule disruptors of the mitochondrial membrane potential - cell viability (AID 720634; calls by dose curve;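 note: human HepG2 liver cancer cells; % is set by controls: 0 for no effect and ±100 for the full control effect; nearly all actives have a fitted effect of over 20% in size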). In short, it runs like this: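 Cells: HepG2, 2,000/well, attached overnight. Compound 1 hr, 37 C/5% CO2. +m-MPI dye, +CellTiter-Glo 30 min RT. Readout: luminescence (ATP).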
The nature of experiment [4]: qHTS assay to test for compound auto fluorescence at 590 nm (red) in HepG2 cells (AID 720674). Note: % is set by controls: 0 for no effect and ±100 for the full control effect. The method in brief: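 1 hr compound incubation on HepG2 cells, 37 C, 5% CO2; plate read ex 540 nm / em 590 nm; intensities reported as Rose Bengal sodium equivalents.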
Experiment [5] in a line: qHTS assay to test for compound auto fluorescence at 535 nm (green) in HepG2 cells (AID 720675). Note: % is set by controls: 0 for no effect and ±100 for the full control effect.
A short description of experiment [6]: qHTS assay to test for compound auto fluorescence at 460 nm (blue) in HEK293 cells (AID 720678). Note: % is set by controls: 0 for no effect and ±100 for the full control effect. The method in brief: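 Blue-channel (Ex/Em 405/460 nm) intensity measured in HEK293 cultures after overnight compound exposure at 37C; signal expressed relative to triamterene. Cells plated 2,000 per well in 10% dialyzed FBS medium and allowed 4-5 hr to attach.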

The nature of experiment [7]: qHTS assay to test for compound auto fluorescence at 590 nm (red) in HEK293 cells (AID 720679). Note: % is set by controls: 0 for no effect and ±100 for the full control effect. In short, it runs like this: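 Red-channel autofluorescence (Ex/Em 540/590 nm; Rose Bengal sodium reference) was measured after overnight 37C, 5% CO2 exposure of attached HEK293 cells, 2,000 per well in medium with 10% dialyzed FBS.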
Experiment [8] is described as follows: qHTS assay to test for compound auto fluorescence at 535 nm (green) in HEK293 cells (AID 720680). Note: % is set by controls: 0 for no effect and ±100 for the full control effect.
Experiment [9] is described as follows: qHTS assay to test for compound auto fluorescence at 460 nm (blue) in HEK293 cell free culture (AID 720681). Note: % is set by controls: 0 for no effect and ±100 for the full control effect. In short, it runs like this:
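Blue fluorescence (Ex 405/Em 460 nm, triamterene-equivalent) was read immediately after pin transfer of compound or DMSO into medium (DMEM, 10% FBS) without cells.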

Experiment [10] in a line: qHTS assay to test for compound auto fluorescence at 535 nm (green) in HEK293 cell free culture (AID 720682). Note: % is set by controls: 0 for no effect and ±100 for the full control effect. The method in brief: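 Read-out: 485/535 nm fluorescence intensity, calibrated against fluorescein. Medium only (DMEM + 10% FBS, no cells); test compound or DMSO vehicle added by pintool before plate reading.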
Experiment [11] is described as follows: qHTS assay to test for compound auto fluorescence at 590 nm (red) in HEK293 cell free culture (AID 720683). Note: % is set by controls: 0 for no effect and ±100 for the full control effect. In short, it runs like this:
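Red-channel autofluorescence of compounds in culture medium (DMEM, 10% FBS), no cells, measured at 540/590 nm. Rose Bengal sodium is the reference fluorophore for equivalence.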

Experiment [12] is described as follows: qHTS assay to test for compound auto fluorescence at 590 nm (red) in HepG2 cell free culture (AID 720684). Note: % is set by controls: 0 for no effect and ±100 for the full control effect. The method in brief:
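Plate contents were MEM with 10% FBS plus test compound or DMSO, no cells. Fluorescence was recorded with 540 nm excitation and 590 nm emission.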

The nature of experiment [13]: qHTS assay to test for compound auto fluorescence at 460 nm (blue) in HepG2 cell free culture (AID 720685). Note: % is set by controls: 0 for no effect and ±100 for the full control effect. In short, it runs like this: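 Compound (23 nL) or DMSO pinned into cell-free MEM with 10% FBS; blue fluorescence read at 405/460 nm excitation/emission, expressed as auto-fluorescence equivalency to triamterene.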
Experiment [14] is described as follows: qHTS assay to test for compound auto fluorescence at 535 nm (green) in HepG2 cell free culture (AID 720686). Note: % is set by controls: 0 for no effect and ±100 for the full control effect.
A short description of experiment [15]: qHTS assay to test for compound auto fluorescence at 460 nm (blue) in HepG2 cells (AID 720687). Note: % is set by controls: 0 for no effect and ±100 for the full control effect. In short, it runs like this: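 Blue-channel autofluorescence (Ex/Em 405/460 nm, triamterene-equivalent) was measured after 1 hr compound exposure at 37 C, 5% CO2. Cells were HepG2, plated overnight at 37 C in MEM plus 10% FBS.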
Experiment [16] concerns the target Glucocorticoid receptor (Homo sapiens) (UniProt P04150). The experiment in a line: qHTS assay to identify small molecule agonists of the glucocorticoid receptor (GR) signaling pathway (AID 720691; active = well fitted activation curve with a large enough effect in the signal ratio in the repeat runs, not every such curve was filed as active; the % refers to the signal ratio; note: % is set by controls: 0 for no effect and ±100 for the full control effect). To be noted: GR-bla HeLa, beta-lactamase reporter ratio, 18 h; activation: at 62.4 µM (top of the series). The method in brief: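 Fluorescence intensity from LiveBLAzer B/G FRET substrate (2 h, room temperature) reports beta-lactamase expression driven by the glucocorticoid response element in GR-bla HeLa cells after 18 h compound exposure at 37 C.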

Experiment [17] has the same target. The experiment in a line: qHTS assay to identify small molecule antagonists of the glucocorticoid receptor (GR) signaling pathway (AID 720692; active = well fitted inhibition curve with a large enough effect in the signal ratio in the repeat runs, not every such curve was filed as active; the % refers to the signal ratio; note: potency is the fitted concentration of half-maximal effect). The method in brief:
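HeLa GR-bla cells; cmpd + dex 5 nM final, 18 h 37 C; LiveBLAzer B/G FRET substrate 2 h RT; fluorescence intensity read. Antagonist mode, qHTS.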

A short description of experiment [18]: qHTS assay for small molecule agonists of the p53 signaling pathway - cell viability (AID 651633; calls by dose curve; note: potency is the fitted concentration of half-maximal effect; nearly all actives have a fitted effect of over 30% in size). The method in brief:
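Viability counter-read: CellTiter-Glo luminescence (30 min, room temperature) in the same p53RE-bla plates. These plates had been exposed to compounds for 16 h at 37 C.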

Experiment [19] in a line: qHTS assay for small molecule disruptors of the mitochondrial membrane potential (AID 720635). Note: potency is the fitted concentration of half-maximal effect. The method in brief: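 Mitochondrial membrane potential tracked with Mito-MPS dye, red aggregates (ex 540/em 590 nm) against green monomers (ex 490/em 535 nm). Compound treatment 1 hr at 37C, dye 30 min in HepG2.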

Several values for one entry are separate records, joined by “and”; a condition that tells them apart may be missing. Equal entries are not always repeated. Unmarked numbers belong to inactive results. Inconclusive results are not listed. Activity calls are given as the source filed them. Unless noted, calls come from the whole dose curve; as a rule, active = well fitted curve in the direction sought with a large enough effect in the repeat runs; inconclusive = weak or mixed curves; inactive = no such curve, though single readings can be large; an effect the other way counts as inactive or inconclusive.

Results on seven molecules are retold here after PubChem BioAssay (Tox21).

Sequence of Glucocorticoid receptor (Homo sapiens) (P04150 whole entry, looked up): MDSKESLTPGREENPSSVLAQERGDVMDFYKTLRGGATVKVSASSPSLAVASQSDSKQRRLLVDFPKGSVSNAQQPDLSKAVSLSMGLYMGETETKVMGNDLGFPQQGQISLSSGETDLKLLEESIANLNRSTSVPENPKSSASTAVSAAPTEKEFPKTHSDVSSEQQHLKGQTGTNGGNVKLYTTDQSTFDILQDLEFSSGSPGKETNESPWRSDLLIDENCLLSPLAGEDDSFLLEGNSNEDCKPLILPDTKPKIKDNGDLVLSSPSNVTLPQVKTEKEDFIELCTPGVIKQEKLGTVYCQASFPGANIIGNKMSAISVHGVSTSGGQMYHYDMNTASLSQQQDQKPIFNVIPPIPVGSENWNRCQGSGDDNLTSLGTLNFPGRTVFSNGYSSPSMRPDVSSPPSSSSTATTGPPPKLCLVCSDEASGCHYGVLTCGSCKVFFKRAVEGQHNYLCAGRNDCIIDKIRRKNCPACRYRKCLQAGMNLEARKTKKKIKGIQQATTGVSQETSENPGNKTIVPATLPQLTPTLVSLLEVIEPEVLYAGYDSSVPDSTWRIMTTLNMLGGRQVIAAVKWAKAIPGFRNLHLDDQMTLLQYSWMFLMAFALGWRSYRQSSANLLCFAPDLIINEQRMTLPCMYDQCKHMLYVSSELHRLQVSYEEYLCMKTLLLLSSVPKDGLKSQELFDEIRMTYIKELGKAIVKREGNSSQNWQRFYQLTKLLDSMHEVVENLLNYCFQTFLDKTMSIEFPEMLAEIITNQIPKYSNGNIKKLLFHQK

As for `CCN(CC)CCSC(=O)C(c1ccccc1)c1ccccc1`, the Potency result in [1], in [2], in experiment [3], in experiment [4], in experiment [5] and in experiment [6] was “inactive” throughout. The Potency entry in experiment [7], in experiment [8], in [9], in experiment [10], in experiment [11] and in [12] was “inactive” in each case. The Potency result in [13], in experiment [14], in experiment [15] and in [16] was “inactive” each time. Further, in experiment [17], the Potency was 19 µM (active) and 10.7 µM (active).

Regarding `CCCCCCCC/C=C\CCCCCCCC(=O)N(C)CC(=O)O`, the Potency entry in experiment [1], in [4], in experiment [5], in experiment [6], in experiment [7] and in experiment [8] was “inactive” each time. The Potency result in experiment [9], in [10], in experiment [11], in [12], in experiment [13] and in experiment [14] was “inactive” in each case. Further, the Potency result in [15] is “inactive”. In experiment [18], the Potency is 43.3 µM (active).

For `C=CC(=O)OCCOCC(CC)(COCCOC(=O)C=C)COCCOC(=O)C=C`, the Potency in [1] was 28.4 µM (active); in experiment [2] it was 80.2 µM (active); in [17], 22.8 µM (active). The Potency entry in experiment [3], in experiment [19], in experiment [4], in [5], in experiment [6] and in [7] was “inactive” throughout. For the same molecule, the Potency result in [8], in [9], in experiment [10], in experiment [11], in experiment [12] and in experiment [13] was “inactive” throughout. Moreover, the Potency entry in experiment [14] and in experiment [15] was “inactive” each time.

For `COc1cc(C(C)C)c2c(c1)S(=O)(=O)N(COc1cc(=O)n3cccc(OCCN4CCCCC4)c3n1)C2=O`, the Potency result in experiment [1] and in experiment [2] was “inactive” throughout. Besides, the fluorescence, relative to Rose Bengal in experiment [4] was 0.436% [at 18.6 µM]. Besides, the fluorescence, % of fluorescein control was -0.0646% [at 18.6 µM] in [5] and -0.0973% [at 18.6 µM] in [14]. The fluorescence, % of triamterene in experiment [6] was 0.0293% [at 18.6 µM]. The fluorescence, % of fluorescent control in experiment [7] is 0.266% [at 18.6 µM]; in experiment [9], -0.0582% [at 18.6 µM]; in experiment [11], 0.355% [at 18.6 µM]; in experiment [13], -0.155% [at 18.6 µM]; in experiment [15] it was 0.0401% [at 18.6 µM]. Also, the fluorescence, % of fluorescein in experiment [8] is -0.188% [at 18.6 µM]. Further, in experiment [10], the activity change is -0.182% [at 18.6 µM, hits give high values]. Besides, the fluorescence, % of Rose Bengal in experiment [12] was -0.164% [at 18.6 µM]. For the same molecule, in experiment [17], the Potency is 10.4 µM (active).

With `CSc1ccc2c(c1)N(CCC1CCCCN1C)c1ccccc1S2` (centres undefined), the Potency entry in [1], in [4], in experiment [5], in [6], in [7] and in experiment [8] was “inactive” throughout. The Potency result in [9], in experiment [10], in experiment [11], in [12], in experiment [13] and in experiment [14] was “inactive” each time. Further, the Potency result in [15] was “inactive”. Besides, the Potency in experiment [2] is 29.8 µM (active) and 68.3 µM (active).

With `Clc1ccccc1CN1CCc2sccc2C1`, the Potency entry in [1], in experiment [2], in experiment [3], in [4], in experiment [5] and in experiment [6] was “inactive” in each case. The Potency result in experiment [7], in [8], in experiment [9], in [10], in experiment [11] and in experiment [12] was “inactive” each time. Also, the Potency entry in experiment [13], in [14] and in [15] was “inactive” each time. The Potency in experiment [19] is 26.6 µM (active).

For `C=CC(=O)OCCC#N`, the Potency entry in experiment [1], in [2], in experiment [3], in [4], in experiment [5] and in [6] was “inactive” in each case. Moreover, the Potency entry in [7], in experiment [8], in experiment [9], in [10], in [11] and in [12] was “inactive” in each case. Besides, the Potency entry in experiment [13], in experiment [14], in [15] and in [16] was “inactive” each time.
